The text below walks through data of the supplement of paper PMC13380429.

The subject of assay [1] is Vero E6 infected with SARS-CoV-2. In words: morphology score (similarity to uninfected cells); higher = more like uninfected cells. The settings on record: 24 h.
The test system is the same in assay [2]. In words: SARS-CoV-2 infection rate relative to infected DMSO; higher = more infection, active = 60 or less. The settings on record: 24 h.

Structures are written as SMILES.

Compound `Cc1ncc([N+](=O)[O-])n1CC(O)CCl` (stereo unspecified) [ornidazole] (10 µM) came in with a morphology score in assay [1] of 0.0809. The SARS-CoV-2 infection rate in assay [2] is 107% (inactive).

Consider `C/C(=N\Nc1nnc2c(n1)[nH]c1c(C)cccc12)c1ccccn1` (10 µM), for which the morphology score in assay [1] came out at 0.01. In assay [2], the SARS-CoV-2 infection rate is 107% (inactive).

In turn, `CC1(C)O[C@H]2CC(=O)OC[C@]23[C@H]2CC[C@@]4(C)[C@H](c5ccoc5)OC(=O)[C@H]5O[C@]54[C@]2(C)C(=O)C[C@@H]13` [limonin] (10 µM) returned a morphology score in assay [1] of 0.289. Further, the SARS-CoV-2 infection rate in assay [2] is 103% (inactive).

`Fc1ccccc1-c1nc2ccn(Cc3ccc(-c4ccc(C(F)(F)F)cc4C(F)(F)F)nn3)cc-2n1` [tegobuvir] (10 µM) had a morphology score in assay [1] of 0.081. Besides, in assay [2], the SARS-CoV-2 infection rate is 102% (inactive).

In the case of `CC[C@H]1[C@@H]2C[C@H]3[C@@H]4N(C)c5ccccc5[C@]45C[C@@H]([C@@H]2[C@H]5O)N3[C@@H]1O` [ajmaline] (10 µM), the morphology score in assay [1] is -0.0982. Further, in assay [2], the SARS-CoV-2 infection rate was 106% (inactive).

Turning to `O=[N+]([O-])c1cn2c(n1)OC[C@@H](OCc1ccc(OC(F)(F)F)cc1)C2` [pretomanid] (10 µM), the morphology score in assay [1] came out at 0.0902. In assay [2], the SARS-CoV-2 infection rate was 112% (inactive).

Take `CO[C@@]1(NC(=O)CSC[C@@H](N)C(=O)O)C(=O)N2C(C(=O)O)=C(CSc3nnnn3C)CS[C@@H]21` [cefminox] (10 µM): the morphology score in assay [1] was determined as 0.045. Besides, the SARS-CoV-2 infection rate in assay [2] was 115% (inactive).

In the case of `Cn1ccc2cc(NC(=O)Nc3cccnc3)ccc21` (10 µM), the morphology score in assay [1] is -0.0432. For the same compound, the SARS-CoV-2 infection rate in assay [2] is 117% (inactive).

For `C[n+]1ccccc1C=NO` [pralidoxime] (10 µM), in assay [1], the morphology score was -0.226. Also, in assay [2], the SARS-CoV-2 infection rate is 116% (inactive).

As to `C=CC(=O)O` [acrylate] (10 µM), the morphology score in assay [1] was -0.0871. In assay [2], the SARS-CoV-2 infection rate is 109% (inactive).

As for `N[C@@H](C(=O)O)c1ccc(C(=O)O)c(O)c1` (racemic) [4-carboxy-3-hydroxyphenylglycine-(RS)] (10 µM), the morphology score in assay [1] is 0.126. In assay [2], the SARS-CoV-2 infection rate was 101% (inactive).

For `COc1cccc(N2CCN(C3=Nc4c(F)cccc4[C@H](CC(=O)O)N3c3cc(C(F)(F)F)ccc3OC)CC2)c1` [letermovir] (10 µM), the morphology score in assay [1] was -0.0548. In assay [2], the SARS-CoV-2 infection rate is 109% (inactive).

`Cn1nnc2c(C(N)=O)ncn2c1=O` [temozolomide] (10 µM): the morphology score in assay [1] was -0.0949. The SARS-CoV-2 infection rate in assay [2] was 114% (inactive).

Regarding `CC(C)(O)c1coc(S(=O)(=O)NC(=O)Nc2c3c(cc4c2CCC4)CCC3)c1` (10 µM), the morphology score in assay [1] came out at 0.0866. Also, the SARS-CoV-2 infection rate in assay [2] was 93.5% (inactive).

Consider `CN1CCN(CCCN2c3ccccc3Sc3ccc(S(=O)(=O)N(C)C)cc32)CC1` [thioproperazine] (10 µM), for which the morphology score in assay [1] amounted to 0.251. In assay [2], the SARS-CoV-2 infection rate was 102% (inactive).

As to `CCCCc1oc2ccc(NS(C)(=O)=O)cc2c1C(=O)c1ccc(OCCCN(CCCC)CCCC)cc1` [dronedarone] (0.833333 µM), the morphology score in assay [1] was -0.0676. Besides, in assay [2], the SARS-CoV-2 infection rate is 116% (inactive).

With `COc1ncc(-c2ccc3c(Nc4cc(Oc5cc(F)cc(F)c5)cc(C(=O)O)c4)c(S(=O)(=O)NC4CC4)cnc3c2)c(OC)n1` (10 µM), in assay [1], the morphology score is -0.00104. The SARS-CoV-2 infection rate in assay [2] is 109% (inactive).

On to `CC(C)COC(=O)c1ccc(N)cc1` [isobutamben] (10 µM), for which the morphology score in assay [1] stood at 0.0167. Also, in assay [2], the SARS-CoV-2 infection rate is 106% (inactive).

For the compound `COc1cc(C(=O)NC2CCCNC2)cc(OC)c1OC` (stereo unspecified) [troxipide] (10 µM), the morphology score in assay [1] was -0.014. Moreover, in assay [2], the SARS-CoV-2 infection rate was 120% (inactive).

`CCN1CCN(c2cc(-c3ccc(F)cc3)c3c(n2)CCCCCC3)CC1` [blonanserin] (10 µM) showed a morphology score in assay [1] of 0.248. Besides, in assay [2], the SARS-CoV-2 infection rate is 107% (inactive).

The compound `O=C(O)P(=O)(O)O` [foscarnet] (10 µM) gave a morphology score in assay [1] of 0.202. In addition, in assay [2], the SARS-CoV-2 infection rate is 98% (inactive).

Turning to `CNc1cc2[nH]c(=O)n(-c3ccc(NC(=O)NS(=O)(=O)c4ccc(Cl)s4)cc3)c(=O)c2cc1F` [elinogrel] (10 µM), the morphology score in assay [1] was 0.235. In addition, the SARS-CoV-2 infection rate in assay [2] was 87.5% (inactive).

Regarding `Cn1c([N+](=O)[O-])cnc1COC(N)=O` [ronidazole] (10 µM), the morphology score in assay [1] is -0.00677. In addition, the SARS-CoV-2 infection rate in assay [2] was 114% (inactive).

With `CC(C(=O)O)c1ccc2c(c1)[nH]c1ccc(Cl)cc12` (stereo unspecified) [carprofen] (10 µM), the morphology score in assay [1] is -0.0165. The SARS-CoV-2 infection rate in assay [2] is 108% (inactive).

On to `CC(=O)Nc1ccc(NC(=S)NC(=O)c2ccc(C(C)(C)C)cc2)cc1` [tenovin-1] (10 µM), for which, in assay [1], the morphology score is -0.0316. Besides, the SARS-CoV-2 infection rate in assay [2] was 109% (inactive).

The compound `CCCCC/N=c1\ccn(Cc2ccccc2)c2ccccc12` (10 µM) yielded a morphology score in assay [1] of 0.0295. The SARS-CoV-2 infection rate in assay [2] is 108% (inactive).

In the case of `Cc1ccc(C(=O)Nc2ccc(CN3CCN(C)CC3)c(C(F)(F)F)c2)cc1C#Cc1cnc2cccnn12` [ponatinib] (10 µM), the morphology score in assay [1] came to 0.435. In assay [2], the SARS-CoV-2 infection rate was 97% (inactive).

As for `CCc1cn([C@H]2C[C@H](O)[C@@H](CO)O2)c(=O)[nH]c1=O` [edoxudine] (10 µM), the morphology score in assay [1] turned out to be 0.0361. Also, the SARS-CoV-2 infection rate in assay [2] is 108% (inactive).
